Results reported in PubChem BioAssay (NCI).
Several values for one entry are separate records, joined by “and”; a condition that tells them apart may be missing. Equal values may be shown once. The panel holds about 79,000 compounds, 15% with a hit somewhere; the sample as a whole holds those more often. Rule as the data show it: active = growth inhibition above about 70%; inactive = the rest. Where a SMILES comes first, the peptide text is derived from it. [ ]: non-standard residue; d: D form. The star is where a group is joined. NMeF = CN[C@@H](Cc1ccccc1)C(=O)O; NMeV = CN[C@H](C(=O)O)C(C)C; Boc = CC(C)(C)OC(=O)*; OBn = c1ccc(CO*)cc1

How the values were obtained:
[1] = NCI Yeast Anticancer Drug Screen. Data for the rad50 strain (AID 155);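 also: 0% = growth of vehicle-only cultures of the same strain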; conditions: S. cerevisiae rad50 strain growth inhibition, active compounds read high; at 50.0 µM unless noted
In short: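 Readout: growth inhibition relative to vehicle-treated cultures. Compound exposure was carried out in a genetically defined yeast strain deficient in DNA damage repair.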

[2] = NCI Yeast Anticancer Drug Screen. Data for the mec2-1 strain (AID 157); conditions: S. cerevisiae mec2-1 strain, active compounds read high; at 50.0 µM unless noted
In short: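 Using mec2-1 yeast: add compound, measure growth, express inhibition versus vehicle-treated cultures.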

[3] = NCI Yeast Anticancer Drug Screen. Data for the sgs1 mgt1 strain (AID 161);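 also: 0% = growth of cultures given vehicle only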; conditions: S. cerevisiae sgs1 mgt1 strain, active compounds read high; at 50.0 µM unless noted
In short: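 Growth of a repair-deficient yeast mutant was monitored after compound treatment and expressed as inhibition relative to vehicle-treated cultures.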

[4] = NCI Yeast Anticancer Drug Screen. Data for the cln2 rad14 strain (AID 165);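 also: 0% = growth equal to vehicle treated cultures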; conditions: S. cerevisiae cln2 rad14 strain, active compounds read high; at 50.0 µM unless noted
In short: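 Yeast strain cln2 rad14, bearing defects in cell cycle control and DNA repair, serves as the test system; values reflect growth inhibition compared with vehicle.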

[5] = NCI Yeast Anticancer Drug Screen. Data for the bub3 strain (AID 167); conditions: S. cerevisiae bub3 mutant strain, active compounds read high; at 50.0 µM unless noted
In short: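 Readout: yeast growth inhibition, expressed relative to vehicle-only wells. The test organism is a mutant strain from a panel with lesions in DNA repair or checkpoint genes.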

[6] = NCI Yeast Anticancer Drug Screen. Data for the mlh1 rad18 strain (AID 175); conditions: S. cerevisiae mlh1 rad18 strain growth inhibition, active compounds read high; at 50.0 µM unless noted
In short: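 Steps: expose repair-defective yeast to compound; measure growth; express inhibition against vehicle-treated controls.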

Measured: growth inhibition

CC(=C/c1ccccc1)/C=C1/NC(=S)NC1=O
inactive: [1] -25.6% | [2] -41.9% | [3] -16.4% | [4] -2.7% | [5] -23.4% | [6] -21.4%

C#CCN(N=O)C(=O)NCCCCC(NC(C)=O)C(=O)NCc1ccccc1 (stereo unspecified)
inactive: [1] 3.4% | [2] -16.9% | [3] -16.9% | [4] 5% | [5] -16.2% | [6] -15.1%

O=C1c2c(Br)sc(Br)c2C(NC(=O)C(F)(F)F)C1O (stereo unspecified)
inactive: [1] 10.3% | [2] 18.3% | [3] -12.3% | [4] -11% | [5] 3.95% | [6] -27.4%

CCCCN=C(N)C(N)=NCCCC
inactive: [1] -13.8% | [2] -4.65% | [3] -5.7% | [4] -28.3% | [5] 0.5% | [6] -18.7%

NC(=O)N/N=C/c1ccc([N+](=O)[O-])cc1
inactive: [1] 7.35% | [2] -2.6% | [3] -6.55% | [4] -24.1% | [5] 15.9% | [6] -4.2%

Cc1cccc(OC(=O)NC2CCCCC2)c1
inactive: [1] 3.5% | [2] -4.25% | [3] -13.2% | [4] -72.3% | [5] 6.5% | [6] -13.3%

CC(=O)OC[C@H](O)[C@@]1(O)CC[C@H]2[C@@H]3CCC4=CC(=O)C=C[C@]4(C)[C@H]3[C@@H](O)C[C@@]21C
inactive: [1] 33.2% | [2] 14.9% | [3] 23.9% | [4] 1.15% | [5] 41.6% | [6] 27%

CC(C)C(=O)NCC[C@@H](CNC(=O)OC(C)(C)C)NC(=O)OC(C)(C)C
inactive: [1] 20.1% | [2] -3.1% | [3] 38.6% | [4] -3.85% | [5] 28.7% | [6] 34.5%

ClC(Cl)(Cl)c1ncnc2nc[nH]c12
inactive: [1] -15.1% | [2] -11.8% | [3] 0.5% | [4] 9.95% | [5] -16.9% | [6] 13.3%

N=C(N)SCCc1cn2ccccc2n1
inactive: [1] -5.45% | [2] -45.9% | [3] -17.1% | [4] 3.65% | [5] -15.8% | [6] 1.05%

O=C1N(C2CCCCC2)C(/C=C/c2ccccc2)C1(c1ccccc1)c1ccccc1 (stereo unspecified)
inactive: [1] 22.4% | [2] 0.25% | [3] 3.65% | [4] 19.6% | [5] -6.05% | [6] 4.7%

O=C(O)c1ccc(Cl)o1
inactive: [1] 7.7% | [2] -3.6% | [3] -23.1% | [4] -1.05% | [5] 10.1% | [6] 5.6%

Cc1cc(Nc2nnc(-c3cccnc3Oc3ccccc3)s2)ccc1Br
inactive: [1] 1.25% | [2] -6.85% | [3] -11.6% | [4] 16.7% | [5] 0.5% | [6] -5.35%

CCOc1ccccc1N=Nc1c(-c2ccccc2)nn(C(=O)CC(=O)Nc2cccc(Cl)c2)c1-c1ccccc1
inactive: [1] 12.6% | [2] -13.9% | [3] 40.9% | [4] 9.2% | [5] 26.2% | [6] 22.2%

CC(C)[C@@H](C(=O)N1CCC[C@H]1C(=O)OCc1ccccc1)N(C)C(=O)[C@H](C(C)C)N(C)C(=O)[C@H](Cc1ccccc1)N(C)C(=O)[C@H](NC(=O)OC(C)(C)C)C(C)C (Boc-[dV][NMeF][NMeV][NMeV]P-OBn)
inactive: [1] -41.9% | [2] -42.1% | [3] -38.2% | [4] -38.1% | [5] -42.6% | [6] -36.3%

COc1ccc(Nc2nc3ccccc3nc2-c2cccs2)cc1OC
inactive: [1] -5.8% | [2] -2% | [3] 13.9% | [4] 9.3% | [5] -0.7% | [6] -23.4%

CN(C)C(=O)OC(Cn1cncn1)(Cn1cncn1)c1ccc(Cl)cc1Cl
inactive: [1] -29.8% | [2] 13% | [3] 7.5% | [4] -10.8% | [5] 5.1% | [6] -16.8%

COc1ccc2occ(CCC(=O)O)c2c1
inactive: [1] 6.4% | [2] -0.75% | [3] -2.25% | [4] -25.9% | [5] -1.1% | [6] 6.9%

CCCCOC(=O)/C=C/C(=O)OCCCC
inactive: [1] -34.6% | [2] 9.6% | [3] 8.85% | [4] 4% | [5] -0.45% | [6] 43.9%

O=C(O)/C(=C/c1cccc(Cl)c1)c1ccc(Cl)cc1
inactive: [1] 0.85% | [2] -10.8% | [3] 0.7% | [4] -51.8% | [5] 2.4% | [6] -0.75%

O=C1CCCC(=O)N1n1c(Cc2ccc(Cl)cc2)n[nH]c1=O
inactive: [1] -31.6% | [2] -11.8% | [3] 1.3% | [4] 7.5% | [5] -19.6% | [6] -1.5%

Nc1nc(Cl)cc(NCCCCCCCCNc2cc(Cl)nc(N)n2)n1
inactive: [1] -2.3% | [2] -1.65% | [3] -7.35% | [4] -7.8% | [5] -3.95% | [6] -3.55%

OC1C(SCc2ccccc2)OCC2OC3(CCCCC3)OC21 (stereo unspecified)
inactive: [1] -5.1% | [2] -5.7% | [3] -9% | [4] -5.9% | [5] 1.75% | [6] 9.45%

C=CC(=O)NC12CC3CC(CC(C3)C1)C2
inactive: [1] -4.45% | [2] -0.3% | [3] -8.1% | [4] -23.9% | [5] -15.6% | [6] 0.05%

CCOC(=O)C(=O)Nc1c(C)cccc1C(C)(C)C
inactive: [1] -22.1% | [2] -30.4% | [3] -4.35% | [4] 3.55% | [5] -16.8% | [6] -7.05%

C/C(CC(C)C)=N/O
inactive: [1] 3.75% and -12.1% | [2] -3.25% and -4.35% | [3] -17.5% and -5.85% | [4] -23.2% and -20.5% | [5] -0.4% and 3% | [6] 11.8% and 9.05%

CCOC(=O)c1c(C)[nH]c(C(=O)CCN(C)C)c1C
inactive: [1] 7.35% | [2] 0.2% | [3] 17.4% | [4] -33.9% | [5] 2.1% | [6] 0.65%

CCN(CC)C(=O)CCn1cc(F)c(=O)[nH]c1=O
inactive: [1] -65.8% | [2] -51% | [3] -35% | [4] 1.65% | [5] -25.8% | [6] -15.9%

CCCC1OC(c2cc3c(cc2Br)OCO3)OCC1CC (stereo unspecified)
inactive: [1] -4.5% | [2] -8.9% | [3] 9.25% | [4] 3.1% | [5] 23.1% | [6] -4.7%

O=C1C=CC(=O)C(CNc2ccc(C(=O)OCc3ccccc3)cc2)=C1
inactive: [1] 23.6% | [2] 8.75% | [3] -28.9% | [4] -30.6% | [5] -42.9% | [6] -3.1%

COC(=O)Nn1c(C)c(C(=O)OC)c(C(=O)Nc2ccccc2)c1-c1ccccc1
inactive: [1] 6.1% | [2] -3% | [3] -5.2% | [4] -1.45% | [5] 5.05% | [6] 23.5%

COc1ccc(C=C(C(=O)O)C(=O)O)cc1
inactive: [1] 30.1% | [2] -11.6% | [3] -8.15% | [4] 17.8% | [5] 22% | [6] 29.6%

O=C(CCl)Oc1ccc(C(=O)O)cc1
inactive: [1] -1.1% | [2] -3.55% | [3] -1.8% | [4] -3.65% | [5] 0.85% | [6] -6.7%

CN(C)S(=O)(=O)c1ccccc1C(O)(c1ccccc1)c1ccccc1 (tested in a mixture with another compound)
inactive: [1] 35.1% | [2] 8.7% | [3] -7.75% | [4] -4.55% | [5] 15.2% | [6] 32.4%

Cc1c(N(C)CN(C)c2c(C)n(C)n(-c3ccccc3)c2=O)c(=O)n(-c2ccccc2)n1C
inactive: [1] -13.2% | [2] -27.4% | [3] -15.7% | [4] 3.25% | [5] -12.9% | [6] -18%

NC(Cc1ccc2nc3c4ccccc4c(=O)cc-3oc2c1)C(=O)O (stereo unspecified)
inactive: [1] -23.4% | [2] -40.9% | [3] -14.6% | [4] 19.3% | [5] 10.1% | [6] -13.7%

O=C1c2ccccc2C(=O)N1CCS(=O)(=O)O
inactive: [1] 8.65% | [2] 18.1% | [3] 14.2% | [4] -7.55% | [5] 10.2% | [6] 9.9%

CC(C)(C)C(=O)NC(OC(NC(=O)C(C)(C)C)C(=O)C(C)(C)C)C(=O)C(C)(C)C (stereo unspecified)
inactive: [1] 4.05% | [2] 6.25% | [3] -21.4% | [4] -0.6% | [5] -0.1% | [6] 21%

CCCCCCCCCCCCCCCCCCc1ccc(O)cc1O
inactive: [1] -2.05% | [2] -2.05% | [3] -15.9% | [4] 12.6% | [5] 1.75% | [6] -5.2%

Cc1c(NC(=O)CSC(=S)N(C)C)c(=O)n(-c2ccccc2)n1C
inactive: [1] -1.1% | [2] -2.45% | [3] -18.4% | [4] 6.75% | [5] -35.8% | [6] -53.4%

CS(=O)(=O)OCCN(CCOS(C)(=O)=O)c1cc(C(N)=O)c([N+](=O)[O-])cc1[N+](=O)[O-]
inactive: [1] -5.05% | [2] 9.55% | [3] -11.7% | [4] -12.9% | [5] -0.35% | [6] 16.9%
